Data published in PubChem BioAssay AID485358 (National Center for Advancing Translational Sciences (NCATS), 2010).
Where “and” joins values, the source holds several entries; their conditions need not be identical. Identical values can stand only once. Out of some 340,000 compounds screened, about 1,800 (0.53%) were called active.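 Rule for the calls: active = activation over 3 SD above normal in the single-dose calcium agonist read (cut at about 30% in these data); inactive = the rest.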 For the sample, actives were picked, then their nearest neighbours and some compounds at random.

What follows are compounds tested against D(2) dopamine receptor (Homo sapiens) (UniProt P14416) (assay: HTS Assay for Allosteric Agonists of the Human D2 Dopamine Receptor: Primary Screen for Agonists). Conditions: HEK293 T-REx D2 cells, calcium flux agonist mode; at 2 µM; active compounds read high.
Summary of the method: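 Tetracycline-induced HEK293 T-REx cells with force-coupled D2 receptor, plated overnight at 30 C, loaded with no-wash calcium dye. After a 10 s baseline, compound was pin-added and calcium flux read kinetically for 180 s; calcium rises flagged agonists.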
Note: 0% is about no effect.

Sequence of D(2) dopamine receptor (Homo sapiens) (P14416 whole entry, looked up): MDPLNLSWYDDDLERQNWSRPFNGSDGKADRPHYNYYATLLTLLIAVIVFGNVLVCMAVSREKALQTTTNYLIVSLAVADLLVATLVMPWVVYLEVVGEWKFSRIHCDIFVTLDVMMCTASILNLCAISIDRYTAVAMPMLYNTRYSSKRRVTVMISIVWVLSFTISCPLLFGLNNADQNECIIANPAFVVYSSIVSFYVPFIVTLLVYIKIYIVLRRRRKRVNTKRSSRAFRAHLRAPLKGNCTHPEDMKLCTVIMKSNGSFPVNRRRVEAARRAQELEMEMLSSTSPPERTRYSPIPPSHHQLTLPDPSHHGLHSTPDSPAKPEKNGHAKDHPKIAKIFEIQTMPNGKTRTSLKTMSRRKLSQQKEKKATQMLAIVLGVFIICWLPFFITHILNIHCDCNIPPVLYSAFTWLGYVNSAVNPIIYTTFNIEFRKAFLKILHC

activation, inactive:
Cc1ccccc1C(=O)N(Cc1ccc(N(C)C)cc1)CC1CCCO1 (stereo not drawn) -0.0491%
COc1ccccc1NC(=O)C(=O)c1cc(C)n(-c2ccccc2F)c1C -1.58%
Cc1n[nH]c(C)c1S(=O)(=O)N1CCCC(C(=O)Nc2ccc(Br)cc2)C1 (stereo not drawn) 0.576% and 0.392%
COc1ccc(CCC(=O)NCc2ccc3c(c2)CCN3C(=O)c2ccc(F)cc2)cc1 1.61%
O=C(C1CCN(Cc2ccc(Cl)cc2)CC1)N1CCN(Cc2ccc3c(c2)OCO3)CC1 0.973%
COCCNC(=O)c1ccc2c(c1)N=C(C)c1cc(C)ccc1S2 0.312%
O=C(NCc1ccc(Cl)cc1)c1ccc2c(c1)nnn2C1CCCC1 -0.221%
Cc1ccc(NC(=O)Cn2nnc3sc4c(c3c2=O)CCC(C)C4)cc1 (stereo not drawn) 0.94%
COC(=O)CN1C(=S)N(c2ccccc2)C(=O)C1CC(=O)Nc1ccc(Cl)cc1 (stereo not drawn) -0.464%
CCc1nnc(SCc2c(F)cccc2Cl)c2cc3sccc3n12 0.47%
COc1ccc(NC(=O)NC(C)c2c(-n3cccc3)sc(C)c2C)cc1OC (stereo not drawn) 0.829%
COc1ccccc1-c1ccnc2[nH]n(-c3ccccc3)c(=O)c12 -0.0633%
CC(C(=O)O)N1C(=O)c2cccc3cccc1c23 (stereo not drawn) 0.197%
Cc1nc(SCC(=O)N2CCN(c3ccccc3)CC2)[nH]c(=O)c1C 16%
Cc1cccc(OCC(O)CN2CCN(CCN3C(=O)c4cccc5cccc(c45)C3=O)CC2)c1C (stereo not drawn) -0.617%
O=C(CCCNS(=O)(=O)c1cccc2nsnc12)NCCN1CCN(c2ccccc2F)CC1 24.7%
COc1cc(NC(=O)c2nc3ccccc3nc2C)cc(OC)c1OC 0.0893%
O=C(c1ccc(Cl)cc1)c1ccc(OCC(O)CN2CCCCC2)cc1 (stereo not drawn) 0.406%
CCN(CC)S(=O)(=O)c1ccc2c(c1)N(CC(=O)NCc1ccccc1)C(=O)CS2 -0.489%
CCOC(=O)N1CCN(CCC(=O)Nc2ccccc2)CC1 0.607%
CCN(CCCNC(=O)c1ccc(Sc2ccc(C)cc2)c(NC(C)=O)c1)c1cccc(C)c1 0.373%
Cn1c(=O)cc(OCC(=O)N2CCN(c3ccccc3)CC2)c2ccccc21 0.681%
COC(=O)C1=C(c2ccccc2)c2ccccc2S(=O)(=O)N1CC(=O)Nc1ccccc1C(F)(F)F -0.526%
CCOC(=O)C(Cc1ccccc1)NC(=O)CCc1c(C)nc2c(c(C)nn2-c2ccc(C)c(C)c2)c1C (stereo not drawn) 3.29%
CC(CCc1ccccc1)NC(=O)c1cnc(Cl)c(Cl)c1 (stereo not drawn) -0.256%
Cc1cccc(NC(=O)CN(c2ccc(C(C)C)cc2)S(=O)(=O)c2c(C)nn(C)c2C)c1C 0.387%
CCOC(=O)N1CCN(Cc2nc3cc(NC(C)=O)ccc3n2C)CC1 0.585%
O=C(/C=C/c1cn(CC(O)CN2CCc3ccccc32)c2ccccc12)c1ccc(Br)cc1 (stereo not drawn) 2.61%
CCNS(=O)(=O)c1ccc(NC(=O)CSc2nc(-c3ccco3)cc(C(F)(F)F)n2)cc1 -0.45%
COc1ccc(NC(=O)CN2CCCN(Cc3ccccc3)S2(=O)=O)cc1 -1.11%
CCOC(=O)c1c(C)[nH]c(CCC(=O)Nc2ccc(OC)c(OC)c2)c1C -0.832%
CN(C)C(=O)c1nc2ccc(Cl)cn2c1CN1CCN(c2ncccn2)CC1 5.69%
O=C(COc1coc(CN2CCN(c3ccccc3)CC2)cc1=O)N1CCc2ccccc21 -0.514%
Fc1ccc(-c2nc(Nc3cccc(Cl)c3)nc3c2COc2ccccc2-3)cc1 -1.77%
CCOc1cc(C2c3c(-c4ccc(Br)cc4)n[nH]c3C(=O)N2c2ccc(Cl)cc2)ccc1O (stereo not drawn) 0.413%
COc1ccc(CNC(=O)C(C)NCc2ccccc2Cl)cc1 (stereo not drawn) -0.182%
COc1ccccc1CN1CCC(CNC(=O)c2cnn(-c3ccccc3Cl)c2C2CCN(C(=O)OC(C)(C)C)CC2)CC1 3.36%
Cc1ccc(NC(=O)C2CCCN(S(=O)(=O)c3c(C)noc3C)C2)c(C)c1 (stereo not drawn) -0.264%
Cc1ccc(-c2cn3c(n2)sc2cc(C(=O)NCCCc4ccccc4)ccc23)cc1 1.23%
CCCCCC(=O)NC(=S)NNC(=O)c1ccc([N+](=O)[O-])cc1 2.53%
Cc1onc(C(=O)NN)c1-c1csc(COc2ccccc2)n1 -1.45%
Cc1cccc(CC(=O)N2CC(=O)Nc3ccc(F)cc3C2c2ccccc2)c1 (stereo not drawn) -0.521%
COc1cccc(NC(=O)N(Cc2cn(C)c3ccccc23)C2CCCCCC2)c1 0.628%
COc1ccc(S(=O)(=O)NCC(c2ccc(N(C)C)cc2)N2CCCC2)cc1 (stereo not drawn) -2.12%
C=Cc1ccc(Cn2c(C(=O)OC)cc3sc(C)cc32)cc1 0.446%
Cc1csc2nc(COc3ccc(NC(=O)COc4ccccc4)cc3)cc(=O)n12 -0.592%
COc1cccc(NC(=O)c2ccc3nc(CCc4ccccc4)oc3c2)c1 0.0569%
c1ccc(-c2ccc(OCCN3CCOCC3)cc2)cc1 0.22%
COc1ccc(-c2nc(S(=O)(=O)c3ccccc3)c(N3CCCCC3)o2)cc1 -0.427%
COc1ccc(CCNC(=O)c2cc(=O)c3c(C)cc(C)cc3o2)cc1OC -0.676%
Cc1c(CCNC(=O)c2ccc(C(F)(F)F)cc2)sc2nc(-c3ccc(F)cc3)nn12 -2.35%
Cc1ccc(NC(=O)O/N=C/c2cccc([N+](=O)[O-])c2)cc1 1.09%
Cc1nc(N2CCN(c3ccccn3)CC2)c2c(C)c(C(=O)Nc3ccc(F)cc3)sc2n1 -0.199%
CCc1ccc(Sc2cc(C(=O)NCCCOC(C)C)c3ccccc3n2)cc1 0.0547%
COc1ccccc1CNC(=O)CCn1c(=O)c2ccccc2n(CC(=O)Nc2ccc(Br)cc2F)c1=O -0.617%
CCn1c2ccccc2c2nnc(SCC(=O)O)nc21 -0.808%
Cc1cccn2c(=O)c(/C=C(\C#N)C(N)=O)c(N3CCCCCC3)nc12 -0.181%
Cc1ccc2[nH]c(=O)c(CN3CCCCC3)c(-c3ccccc3)c2c1 16.6%
Cc1c(Cl)cccc1NC(=O)CCC(=O)N/N=C/c1ccco1 0.478%
COc1cc(OC)c(NC(=O)c2cc(S(=O)(=O)N3CCCC3)cn2C)cc1Cl 2.37%
Cc1cc(C)cc(NC(=O)COc2coc(CN3CCN(c4ccccc4)CC3)cc2=O)c1 5.66%
CCOc1cc(-c2nnc(SCC(=O)NC3CCCC3)nc2-c2ccc(OC)c(OCC)c2)ccc1OC 0.392%
COc1ccc(-c2nc3scc(CCNS(=O)(=O)c4cc(F)ccc4OC)n3n2)cc1OC -1.74%
COc1ccccc1OCC(=O)Nc1nnc2n1CCS2 -1.11%
O=C(CC(c1ccccc1)c1ccccc1)NCC(O)c1ccc([N+](=O)[O-])cc1 (stereo not drawn) -0.594%
Cc1cc(C)c2oc(C(=O)Nc3c(C(=O)Nc4ccccc4)oc4ccccc34)cc(=O)c2c1 0.443%
CC(C)OP(=O)(OC(C)C)C(Nc1ccccc1)c1cccc([N+](=O)[O-])c1 (stereo not drawn) -2.16%
COc1ccc(C(=O)N[C@H](C(=O)NCc2ccccc2)C(C)C)cc1 -0.577%
COc1cc2[nH]c(=S)n(CCN3CCCCC3C)c(=O)c2cc1OC (stereo not drawn) 1.14%
COc1ccc(CN2CC(C(=O)NCCN3CCN(c4ccccc4F)CC3)CC2=O)cc1 (stereo not drawn) 0.792%
CC1(c2ccc(Cl)cc2)NC(=O)N(CC(=O)c2ccc3c(c2)OCO3)C1=O (stereo not drawn) 6.26%
CC(C(=O)N(C)CC(=O)Nc1ccccc1C(F)(F)F)N1C(=O)c2ccccc2C1=O (stereo not drawn) -0.167%
CCOc1ccccc1N(CC)C(=O)c1cc2ccc3cccnc3c2[nH]1 0.0244%

activation, active:
COc1cc(OC)cc(C(=O)N[C@H](C(=O)OCC(=O)NC(C)c2ccccc2)C(C)C)c1 (stereo partly drawn) 32.6%
CC(=C1C(=O)c2ccccc2C1=O)N1CCN(c2ccccn2)CC1 62.2%
O=C(CN1CCN(c2ccccn2)CC1)Nc1ccc(Br)cc1 43.9%
CCC(CC)NC(=O)/C=C/c1cccc([N+](=O)[O-])c1 55.2%
Cc1c(CN2CC[C@@H](N3CCN(c4ccccn4)CC3)[C@H](O)C2)[nH]c2ccc(F)cc12 76.9%
CN1C(=O)c2cccc3c(N)ccc(c23)C1=O 109%
Cc1cc(C)n2nc(C(=O)N3CCN(Cc4ccc5c(c4)OCO5)CC3)nc2n1 40.9%
O=C(c1ccco1)N1CCN(CCOc2ccccc2)CC1 74.5%
COc1ccc(N2CCN(Cc3cc(=O)oc4ccc5ccccc5c34)CC2)cc1 48.7%
Cn1c(C(=O)NCCCN2CCN(c3cccc(Cl)c3)CC2)cc2c(=O)n(C)c3ccccc3c21 60.1%
Nc1c(C(=O)c2cccs2)sc2nsc(SCCN3CCCCC3)c12 52.2%
O=C(NC1CCCCC1)c1ccc2c(=O)n(CC3CCCO3)c(=O)[nH]c2c1 (stereo not drawn) 31.5%
O=C(c1cccs1)N1CCN(Cc2ccc3c(c2)OCO3)CC1 84.2%
Cc1ccc(CNC(=O)c2cccc3c2C(=O)c2ccc(N4CCC(C)CC4)cc2S3(=O)=O)cc1 32%
CCC(=O)Nc1ccc2c(c1)nc(CCN1CCN(c3ccccn3)CC1)n2C 78.2%
Cc1nn(C)cc1N1C(=O)c2cccc3c(N)ccc(c23)C1=O 74%
CCn1cc(C(=O)N2CCN(Cc3ccc4c(c3)OCO4)CC2)c2cc(OC)c(OC)cc2c1=O 51.1%
CCn1c(=O)cc(OCC(=O)NCCCN2CCN(c3cccc(Cl)c3)CC2)c2ccccc21 72.9%
Fc1ccc2[nH]c3c(N4CCN(Cc5ccc6c(c5)OCO6)CC4)ncnc3c2c1 35.9%
Cc1ccc(CN2CCN(c3ncccn3)CC2)c(C)c1 71.3%
